Ub-GFP proteasome – ubiquitin-GFP accumulation via proteasome inhibition; Ubiquitin-GFP reporter cells, proteasome inhibition, GFP fluorescence; response scale: untreated = 0%, 10 µM MG-132 = 100%; Potency, µM (top dose mostly 45.9 µM), inactives show top-dose activation (GFP accumulation), actives largely listed as activators; 67,000 tested, under 10 active; active means well fitted activation curve with a large enough effect, not every such curve was filed as active; inconclusive means small, poorly fitted or top-dose-only effect, or another doubt; inactive means no such curve, though single readings can be large or run the other way; further: potency means the concentration at half of the fitted maximal effect
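Proteasome block read as GFP accumulation: ubiquitin(G76V)-GFP U2OS cells exposed to compound (2.9 nM–46 uM) for 4 hr at 37 C. Normalization used untreated cells as 0% and 10 uM MG-132 as 100%; concentration-response curves fitted.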
Pol III holo inh – DNA polymerase III holoenzyme inhibition | reconstituted DNA polymerase III holoenzyme replication, biochemical | actives 0.25% (n = 71,000) | Potency, µM (top dose mostly 57.1 µM), inactives show at the highest dose activity change, negative = inhibition; further: potency means the concentration at half of the fitted maximal effect; on the % scale 0 is the no-effect control and ±100 the full control effect
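Reconstituted *E. coli* holoenzyme (0.35 nM Pol III, 1 nM beta, 154 nM SSB, 2 nM primase) was preincubated with compound for 15 min at RT. Synthesis on 1.4 nM ssM13Gori ran 35 min, then was stopped with PicoGreen/EDTA and read as dsDNA fluorescence.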
HBB splice mod – alters splicing of the hemoglobin beta chain; Potency, µM (series often up to 46.1 µM), for the others: at the highest dose activation, usual class: activators; actives 0.06% (n = 65,000); HBB splicing reporter cell assay, activation; EGFP reporter with mutant IVS2-654 intron; response scale: normalised to 500 nM splice-correcting PNA; AID 925; further: potency means the concentration at half of the fitted maximal effect; 0% is about no effect
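HeLa cells stably expressing EGFP interrupted by mutant beta-globin intron 2 (IVS2-654), 500/well in 2% FCS. Treated with compound for 2 days at 37C. Splicing correction scored as total well GFP intensity (488 nm excitation, 500-520 nm emission); 500 nM antisense PNA served as control.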
Tau fil binding – binders of human tau filaments | P10636 | recombinant tau filaments, thioflavin S fluorescence, 15 h; filaments grown with octadecylsulfate alongside compound | Potency, µM (top dose mostly 57.1 µM), for the others: top-dose activity change, negative = inhibition | actives 2% (n = 71,000);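 further: potency means the concentration at half of the fitted maximal effect; on the % scale 0 is the no-effect control and ±100 the full control effect; actives lower thioflavin S fluorescence by blocking filaments or displacing dye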
Target sequence (P10636 whole entry, looked up): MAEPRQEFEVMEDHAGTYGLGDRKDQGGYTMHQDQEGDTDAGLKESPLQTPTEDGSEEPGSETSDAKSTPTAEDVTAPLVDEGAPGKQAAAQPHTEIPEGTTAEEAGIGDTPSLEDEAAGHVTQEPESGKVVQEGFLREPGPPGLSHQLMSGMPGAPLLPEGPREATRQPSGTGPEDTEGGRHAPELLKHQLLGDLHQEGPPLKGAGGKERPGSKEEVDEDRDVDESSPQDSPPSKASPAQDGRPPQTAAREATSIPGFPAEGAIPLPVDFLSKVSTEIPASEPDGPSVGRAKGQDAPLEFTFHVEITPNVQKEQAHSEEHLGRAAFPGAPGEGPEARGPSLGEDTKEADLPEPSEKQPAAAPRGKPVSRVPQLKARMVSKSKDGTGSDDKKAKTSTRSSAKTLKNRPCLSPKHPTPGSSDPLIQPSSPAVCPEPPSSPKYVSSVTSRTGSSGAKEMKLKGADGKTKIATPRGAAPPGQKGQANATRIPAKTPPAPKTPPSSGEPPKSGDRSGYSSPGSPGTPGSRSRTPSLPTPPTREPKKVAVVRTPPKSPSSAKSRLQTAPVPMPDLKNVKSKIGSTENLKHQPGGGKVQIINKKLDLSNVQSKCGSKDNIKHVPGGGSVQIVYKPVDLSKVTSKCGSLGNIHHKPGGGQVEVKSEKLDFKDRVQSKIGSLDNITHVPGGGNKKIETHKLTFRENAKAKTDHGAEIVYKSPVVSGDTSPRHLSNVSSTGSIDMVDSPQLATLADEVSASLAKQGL
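Assay mix: 1 uM His-tagged tau, 30 uM sodium octadecylsulfate, thioflavine S dye in HEPES/NaCl/DTT buffer. Compound is added prior to the inducer. Fluorescence after 15 h at 37 C.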
Epigenetic mod – epigenetic GFP locus derepression in mouse cells. AID 597. Potency, µM (series often up to 46.1 µM), for inactives: at the highest dose GFP derepression (activation). mouse C127i GFP locus derepression, cytometry, 30 h. actives 0.09% (n = 68,000); further: % of control where 0% means no effect
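Locus derepression in mouse mammary C127i cells whose integrated CMV-GFP reporter is normally silent; GFP expression after 30 h compound treatment was quantified by counting fluorescent cells.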
15-hLO inh – blocks human 15-lipoxygenase activity; P16050; purified 15hLO-1, xylenol orange hydroperoxide absorbance; Potency, µM (series often up to 57.1 µM), inactives show at the highest dose activity change, negative = inhibition, hits mostly inhibitors; actives 1.4% (n = 74,000); AID 887; further: potency means the concentration at half of the fitted maximal effect; on the % scale 0 is the no-effect control and ±100 the full control effect; nearly all actives have a fitted effect of over 55% in size
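Inhibition is scored from a chromogenic endpoint. After 15 min enzyme-compound contact, arachidonic acid (50 uM final) reacts 6 min with 40 nM 15hLO-1 at room temperature, then Fe-XO reagent is added for 30 min and absorbance ratio recorded.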
Starred values were filed as active, the others as inactive; ? = inconclusive; / = not tested or not shown; [ ] = remark or other dose. An excerpt weighted towards active compounds, which were near 3.2% of everything screened. Unless noted, the call rests on the fitted dose curve; in most records, active means well fitted curve in the direction sought with a large enough effect; inconclusive means small, poorly fitted or top-dose-only effect, or another doubt; inactive means no such curve, though single readings can be large; an effect the other way counts as inactive or inconclusive.

SMILES	Ub-GFP proteasome	Pol III holo inh	HBB splice mod	Tau fil binding	Epigenetic mod	15-hLO inh
CO[Si](CCCNCCC[Si](OC)(OC)OC)(OC)OC	/	-2%	0%	-15%	/	-2%
CCCSc1nnc2c(n1)OC(c1cccn1C)N(C(C)=O)c1ccccc1-2 (stereo unspecified)	/	/	/	/	/	-4%
COc1ccc(Cn2c(-c3ccco3)nc3oc4ccccc4c(=O)c3c2=O)cc1	4%	-9%	3%	-7%	2%	11%
CC(=O)[C@@H](C)CCO[C@@]1(C)OCC[C@@H]1C	-8%[9.17 µM]	2%[11.4 µM]	-1%[9.22 µM]	4%[11.4 µM]	2%[9.22 µM]	1%[11.4 µM]
Nc1nc(-c2ccco2)cs1	-1%	1%	0%[57.5 µM]	-8%	2%	2%
C=CC1=C(C)C2=NC1=CC1=NC(=CC3=NC(=CC4=NC(=C2)C(C)=C4CCC(=O)O)C(CCC(=O)O)=C3C)C(C=C)=C1C.[Zn]	-3%	25µM*	/	0.79µM*	0%	10µM*
COc1ccccc1CCn1c(=O)c(-c2cccc(Cl)c2)nc2cncnc21	-4%	16%	-1%	13µM*	0%[9.22 µM]	-23%
O=C1c2ccccc2C(=O)c2c(NC3CCCCC3)ccc(Nc3ccc(S(=O)(=O)O)cc3)c21	5%[9.17 µM]	-15%[11.4 µM]	-2%[9.22 µM]	3.2µM*	0%[9.22 µM]	-27%[11.4 µM]
COCCN1C(=O)c2ccccc2C(C(=O)NCCCN2CCCC2=O)C1c1c[nH]c2ccccc12 (stereo unspecified)	-10%	-3%	2%	-8%	-1%	25µM*
CN(Cc1ccco1)c1nc(-c2ccc3c(c2)OCO3)nc2ccccc12	10%	-2%	-1%	-11%	-5%[9.22 µM]	-6%
COc1ccc(CC(=O)Nc2ccc(-c3noc(COc4ccccc4C)n3)cc2)cc1	23%	-9%	0%	15%	7%	-3%
Nc1c2ccccc2nc2ccccc12	/	40µM*	-1%	6%	/	-1%
O=C(Oc1ccnc2cc(Cl)ccc12)N1CCCCCC1	3%	-1%	-1%	-7%	0%	-1%
Cc1nnc2ccc(N3CCN(C(=O)c4ccccc4)CC3)nn12	-3%	0%	1%	-14%	-2%	1%
CCCC(=O)Nc1cc(OC)c(OC)cc1C(=O)O	0%	-2%	-1%	6%	15%	4%
C[C@@H]1C(=O)O[C@H]2[C@@H](O)[C@@]34[C@H]5C[C@H](C(C)(C)C)[C@@]36[C@H](OC(=O)[C@@H]6O)O[C@@]4(C(=O)O5)[C@@]12O	4%	-6%	/	?	0%[9.22 µM]	/
Cc1ccc(N=Cc2cccc(O)c2O)c(C)c1	/	/	/	/	/	6.3µM*
Cc1c(N=C/C=C2\N(C)c3ccccc3C2(C)C)c(=O)n(-c2ccccc2)n1C	-6%	-5%	0%[57.5 µM]	1µM*	2%	-21%
CCCc1cc(C(N)=O)c(NC(=O)C2CCCO2)s1 (stereo unspecified)	3%	-5%	-1%	25%	2%	25µM*
O=C(C[n+]1ccc2ccccc2c1)c1ccc2ccc3ccccc3c2c1	-3%[9.17 µM]	-21%[11.4 µM]	2%[9.22 µM]	2µM*	-1%[9.22 µM]	16%[11.4 µM]
Cc1cc(C)n(-c2ncc(-c3ccccc3)nn2)n1	10%	-6%	-1%	25µM*	/	14%
Cc1ccc(C2C3=C(CCCC3=O)Nc3[nH]c(=S)[nH]c(=O)c32)cc1 (stereo unspecified)	-2%	11%	-3%	6%	0%	20µM*
C=C(C)COc1ccc(-c2nc(N)ncc2-c2ccc(OC)cc2)c(O)c1	-13%	-8%	0%	13µM*	5%	-13%
FC(F)(F)c1ccccc1Cl	/	6%	-1%	6%	/	2%
C[C@@H]1O[C@@H](n2cc(F)c(=O)[nH]c2=O)[C@H](O)[C@@H]1O	10%	-3%	3%	8%	-1%	5%
CC(C)N(C)C	/	0%	0%	-2%	/	-5%
COc1ccc(OC)c(Nc2nc(-c3sc(N)nc3C)cs2)c1	-5%	-5%	/	10µM*	-1%	-2%
CCOc1ccc(OCC)c(NC(=O)C2CCN(S(=O)(=O)c3cccc4nonc34)CC2)c1	30%	-3%	-1%	54%	-1%	3%

From PubChem
